Measurements reported in PubChem BioAssay (Tox21).
Several values for one entry are separate records, joined by “and”; a condition that tells them apart may be missing. Equal values may be shown once. Results filed as inconclusive are left out. Where a call stands in place of a potency, no number is given. A structure can be active in one record and inactive in another. Activity calls are given as the source filed them. Calls follow the shape of the dose curve; as a rule, active = well fitted curve in the direction sought with a large enough effect in the repeat runs; inconclusive = weak or mixed curves; inactive = no such curve, though single readings can be large; an effect the other way counts as inactive or inconclusive.

Experiment: qHTS RealTime-Glo MT Cell Viability Assay in HepG2 cells - 0 hour (AID 1224889); also: nearly all actives have a fitted effect of over 50% in size; also: potency is read from the fitted curve at half-maximal effect
Conditions: RealTime-Glo luminescence; series mostly up to 76.8 µM; activity change, negative = cytotoxicity: at the top concentration
Procedure, shortened: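 Real-time, nonlytic viability: 600 HepG2 cells/well mixed with NanoLuc enzyme plus prosubstrate; 5 h settle, compound (DMSO) added by pintool; luminescence monitored over 40 h at 37 C.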
In the case of `Cc1cc(CC(=O)O)n(C)c1C(=O)c1ccc(Cl)cc1`, the Potency is reported as “inactive”. With `Cc1ccccc1C=O` the Potency was “inactive”. In the case of `C[n+]1ccn(CCO)c1`, the Potency is reported as “inactive”. With `CCCN(CCC)C(=O)SCC` the Potency was “inactive”. For `C1CCCNCC1`, the Potency was “inactive”. With `NCCNCCNCCN` the Potency was “inactive”. With `COC(=O)/C=C\C(=O)OC` the Potency was “inactive”. In the case of `C=CC(=O)NCOCCCC`, the Potency is reported as “inactive”. In the case of `CS(=O)(=O)c1ccc(Cl)cc1`, the Potency is reported as “inactive”. For `OCC(O)CS` (centres undefined), the Potency was “inactive”. For `NC1CCCCC1N` (centres undefined), the Potency was “inactive”. With `CC(C)=CCC/C(C)=C/C=O` the Potency was “inactive”. For `O=C(NCC1CCCCN1)c1cc(OCC(F)(F)F)ccc1OCC(F)(F)F` (centres undefined), the Potency was “inactive”. With `CCCCCNCCCCC` the Potency was “inactive”. For `Cc1ccc(C)c(S(=O)(=O)O)c1`, the Potency was “inactive”. For `C=C(CC(=O)O)C(=O)O`, the Potency was “inactive”. In the case of `CCn1cc(C(=O)O)c(=O)c2cc3c(cc21)OCO3`, the Potency is reported as “inactive”. With `C=C1C[C@]23C[C@@]1(O)CC[C@H]2[C@@]12C=C[C@H](O)[C@@](C)(C(=O)O1)[C@H]2[C@@H]3C(=O)O` the Potency was “inactive”. In the case of `CC(=O)OCc1ccc2c(c1)OCO2`, the Potency is reported as “inactive”. With `CCCOC(=O)NCCCN(C)C` the Potency was “inactive”. For `CN1Cc2c(N)cccc2C(c2ccccc2)C1` (centres undefined), the Potency was “inactive”. For `O=c1n(CCCN2CCN(c3cccc(Cl)c3)CC2)nc2ccccn12`, the Potency was 49 µM (active) and inactive. In the case of `Cc1ccccc1Cl`, the Potency is reported as “inactive”. For `NC(N)=S`, the Potency was “inactive”. In the case of `CC(C)(CO)CO`, the Potency is reported as “inactive”. With `COC(=O)OC` the Potency was “inactive”. For `CC1(C)C(=O)N(Cl)C(=O)N1Cl`, the Potency was “inactive”. For `CC(C)(C)NC[C@H](O)COc1nsnc1N1CCOCC1`, the Potency was “inactive”. With `Cc1cccc(C)c1[N+](=O)[O-]` the Potency was “inactive”. With `CC(CN1c2ccccc2Sc2ccccc21)N(C)C` (centres undefined) the “activity change, negative = cytotoxicity” value was 20% [at 35.3 µM] (inactive). For `O=C(c1ccccc1)c1ccc(O)c(O)c1O`, the Potency was “inactive”. For `O=C1OC(=O)c2c(Cl)c(Cl)c(Cl)c(Cl)c21`, the Potency was “inactive”. With `OCc1ccc(Cl)cc1Cl` the Potency was “inactive”. In the case of `O=C1O[C@H]([C@H](O)CO)C(O)=C1O`, the Potency is reported as “inactive”. For `OCCOCCOCCOCCOCCO`, the Potency was “inactive”. For `CCN(CC)CCNC(=O)c1ccc(N)cc1`, the Potency was “inactive”. For `COCN(COC)c1nc(N(COC)COC)nc(N(COC)COC)n1`, the Potency was “inactive”. In the case of `CC(=O)OCCC(C)C`, the Potency is reported as “inactive”.

Experiment: A CellTox Green Cytotoxicity Assay to monitor cytotoxicity in HepG2 cells - 8 hour (AID 1224890); also: nearly all actives have a fitted effect of over 45% in size; also: potency is read from the fitted curve at half-maximal effect
Conditions: CellTox Green fluorescence; series mostly up to 76.8 µM; cytotoxicity increase: at the top concentration
Procedure, shortened: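 HepG2 cells, 600/well, preincubated 5 h with CellTox Green dye, then exposed to Tox21 compounds in DMSO at 37 C for up to 40 h. Dead-cell DNA fluorescence read at the indicated time point.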
In the case of `Cc1cc(CC(=O)O)n(C)c1C(=O)c1ccc(Cl)cc1`, the Potency is reported as “inactive”. With `Cc1ccccc1C=O` the Potency was “inactive”. In the case of `C[n+]1ccn(CCO)c1`, the “cytotoxicity increase” value is reported as 0.0738% (inactive). With `CCCN(CCC)C(=O)SCC` the Potency was “inactive”. For `C1CCCNCC1`, the Potency was “inactive”. With `NCCNCCNCCN` the Potency was “inactive”. In the case of `COC(=O)/C=C\C(=O)OC`, the Potency is reported as “inactive”. For `C=CC(=O)NCOCCCC`, the Potency was “inactive”. With `CS(=O)(=O)c1ccc(Cl)cc1` the “cytotoxicity increase” value was -3.11% (inactive). In the case of `OCC(O)CS` (centres undefined), the Potency is reported as “inactive”. With `NC1CCCCC1N` (centres undefined) the Potency was “inactive”. In the case of `CC(C)=CCC/C(C)=C/C=O`, the Potency is reported as “inactive”. For `O=C(NCC1CCCCN1)c1cc(OCC(F)(F)F)ccc1OCC(F)(F)F` (centres undefined), the Potency was “inactive”. For `CCCCCNCCCCC`, the Potency was “inactive”. For `Cc1ccc(C)c(S(=O)(=O)O)c1`, the Potency was “inactive”. In the case of `C=C(CC(=O)O)C(=O)O`, the Potency is reported as “inactive”. With `CCn1cc(C(=O)O)c(=O)c2cc3c(cc21)OCO3` the Potency was “inactive”. For `C=C1C[C@]23C[C@@]1(O)CC[C@H]2[C@@]12C=C[C@H](O)[C@@](C)(C(=O)O1)[C@H]2[C@@H]3C(=O)O`, the Potency was “inactive”. For `CC(=O)OCc1ccc2c(c1)OCO2`, the Potency was “inactive”. In the case of `CCCOC(=O)NCCCN(C)C`, the Potency is reported as “inactive”. For `CN1Cc2c(N)cccc2C(c2ccccc2)C1` (centres undefined), the Potency was “inactive”. For `O=c1n(CCCN2CCN(c3cccc(Cl)c3)CC2)nc2ccccn12`, the “cytotoxicity increase” value was 14.5% [at 35.3 µM] (inactive). In the case of `Cc1ccccc1Cl`, the Potency is reported as “inactive”. In the case of `NC(N)=S`, the Potency is reported as “inactive”. For `CC(C)(CO)CO`, the Potency was “inactive”. In the case of `COC(=O)OC`, the Potency is reported as “inactive”. In the case of `CC1(C)C(=O)N(Cl)C(=O)N1Cl`, the Potency is reported as “inactive”. In the case of `CC(C)(C)NC[C@H](O)COc1nsnc1N1CCOCC1`, the Potency is reported as “inactive”. With `Cc1cccc(C)c1[N+](=O)[O-]` the Potency was “inactive”. With `CC(CN1c2ccccc2Sc2ccccc21)N(C)C` (centres undefined) the Potency was “inactive and 54.9 µM (active)”. In the case of `O=C(c1ccccc1)c1ccc(O)c(O)c1O`, the Potency is reported as “inactive”. For `O=C1OC(=O)c2c(Cl)c(Cl)c(Cl)c(Cl)c21`, the Potency was “inactive”. With `OCc1ccc(Cl)cc1Cl` the Potency was “inactive”. With `O=C1O[C@H]([C@H](O)CO)C(O)=C1O` the Potency was “inactive”. With `OCCOCCOCCOCCOCCO` the Potency was “inactive”. For `CCN(CC)CCNC(=O)c1ccc(N)cc1`, the Potency was “inactive”. For `COCN(COC)c1nc(N(COC)COC)nc(N(COC)COC)n1`, the Potency was “inactive”. For `CC(=O)OCCC(C)C`, the Potency was “inactive”.

Experiment: qHTS assay to identify small molecule antagonists of the estrogen receptor alpha (ER-alpha) signaling pathway using the BG1 cell line in the presence of 0.1 nM 17-beta-estradiol - cell viability counter screen (AID 1259241); also: nearly all actives have a fitted effect of over 40% in size
Conditions: VM7Luc4E2 (BG1) viability, CellTiter-Fluor protease, 22 h, 0.1 nM estradiol agonist added; series mostly up to 92.4 µM; activity change, negative = cytotoxicity: at the top concentration
Procedure, shortened: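 Cells were plated and left 24 hr, compounds in DMSO were pinned in, 17beta-estradiol was added to 0.1 nM final, and after 22 hr CellTiter-Fluor reagent was added for 30 min before fluorescence was read.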
For `Cc1cc(CC(=O)O)n(C)c1C(=O)c1ccc(Cl)cc1`, the Potency was “inactive”. For `Cc1ccccc1C=O`, the Potency was “inactive”. In the case of `C[n+]1ccn(CCO)c1`, the Potency is reported as “inactive”. For `CCCN(CCC)C(=O)SCC`, the Potency was “inactive”. In the case of `C1CCCNCC1`, the Potency is reported as “inactive”. In the case of `NCCNCCNCCN`, the Potency is reported as “inactive”. In the case of `COC(=O)/C=C\C(=O)OC`, the Potency is reported as “inactive”. In the case of `C=CC(=O)NCOCCCC`, the Potency is reported as “inactive”. For `CS(=O)(=O)c1ccc(Cl)cc1`, the Potency was “inactive”. With `OCC(O)CS` (centres undefined) the Potency was “inactive”. In the case of `NC1CCCCC1N` (centres undefined), the Potency is reported as “inactive”. With `CC(C)=CCC/C(C)=C/C=O` the Potency was “inactive”. With `O=C(NCC1CCCCN1)c1cc(OCC(F)(F)F)ccc1OCC(F)(F)F` (centres undefined) the Potency was “inactive”. With `CCCCCNCCCCC` the Potency was “inactive”. For `Cc1ccc(C)c(S(=O)(=O)O)c1`, the Potency was “inactive”. For `C=C(CC(=O)O)C(=O)O`, the Potency was “inactive”. With `CCn1cc(C(=O)O)c(=O)c2cc3c(cc21)OCO3` the Potency was “inactive”. In the case of `C=C1C[C@]23C[C@@]1(O)CC[C@H]2[C@@]12C=C[C@H](O)[C@@](C)(C(=O)O1)[C@H]2[C@@H]3C(=O)O`, the Potency is reported as “inactive”. In the case of `CC(=O)OCc1ccc2c(c1)OCO2`, the Potency is reported as “inactive”. In the case of `CCCOC(=O)NCCCN(C)C`, the Potency is reported as “inactive”. For `CN1Cc2c(N)cccc2C(c2ccccc2)C1` (centres undefined), the Potency was “inactive”. In the case of `O=c1n(CCCN2CCN(c3cccc(Cl)c3)CC2)nc2ccccn12`, the Potency is reported as “inactive”. In the case of `Cc1ccccc1Cl`, the Potency is reported as “inactive”. With `NC(N)=S` the Potency was “inactive”. With `CC(C)(CO)CO` the Potency was “inactive”. For `COC(=O)OC`, the Potency was “inactive”. With `CC1(C)C(=O)N(Cl)C(=O)N1Cl` the Potency was “inactive”. For `CC(C)(C)NC[C@H](O)COc1nsnc1N1CCOCC1`, the Potency was “inactive”. With `Cc1cccc(C)c1[N+](=O)[O-]` the Potency was “inactive”. With `CC(CN1c2ccccc2Sc2ccccc21)N(C)C` (centres undefined) the Potency was “inactive”. For `O=C(c1ccccc1)c1ccc(O)c(O)c1O`, the Potency was “inactive”. In the case of `O=C1OC(=O)c2c(Cl)c(Cl)c(Cl)c(Cl)c21`, the Potency is reported as “inactive”. For `OCc1ccc(Cl)cc1Cl`, the Potency was “inactive”. In the case of `O=C1O[C@H]([C@H](O)CO)C(O)=C1O`, the Potency is reported as “inactive”. With `OCCOCCOCCOCCOCCO` the Potency was “inactive”. With `CCN(CC)CCNC(=O)c1ccc(N)cc1` the Potency was “inactive”. For `COCN(COC)c1nc(N(COC)COC)nc(N(COC)COC)n1`, the Potency was “inactive”. In the case of `CC(=O)OCCC(C)C`, the Potency is reported as “inactive”.
